The results in this text go back to PubChem BioAssay (Tox21).

Each structure is given as a SMILES string. Records with an inconclusive call do not appear. Activity calls are given as the source filed them. Unless noted, the call rests on the fitted dose curve; in most records, active means well fitted curve in the direction sought with a large enough effect in the repeat runs; inconclusive means weak or mixed curves; inactive means no such curve, though single readings can be large; an effect the other way counts as inactive or inconclusive.

A short description of experiment [1]: qHTS assay to identify small molecule antagonists of the thyroid receptor (TR) signaling pathway - cell viability counter screen (AID 743064). Further: nearly all actives have a fitted effect of over 50% in size. Further: potency means the concentration at half of the fitted maximal effect. Summed up:
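GH3.TRE-Luc cells, 4 h pre-plating; cpd + T3 1 nM final; 37 °C 23.5 h; CellTiter-Fluor 30 min; fluorescence read.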
(In general: qHTS replaces the single test concentration by a dilution series.)

Experiment [2] in a line: qHTS assay to identify small molecule antagonists of the thyroid receptor (TR) signaling pathway (AID 743065). Further: nearly all actives have a fitted effect of over 55% in size. Further: potency means the concentration at half of the fitted maximal effect. The procedure, abridged: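 Antagonism measured as loss of luciferase signal in GH3 cells stably carrying a TRE-luciferase reporter, co-treated with compound and T3 (1 nM final) for 23.5 h at 37 C. Viability was read in the same well by CellTiter-Fluor.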
The test system of experiment [3] is thyroid hormone receptor (rat, GH3 cells). The experiment is described as follows: qHTS assay to identify small molecule agonists of the thyroid receptor (TR) signaling pathway (AID 743066; calls by dose curve; further: potency means the concentration at half of the fitted maximal effect).
Experiment [4] in a line: qHTS assay to identify small molecule antagonists of the estrogen receptor alpha (ER-alpha) signaling pathway - cell viability counter screen (AID 743074; calls by dose curve;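 further: HEK293 cells carrying ER-alpha-UAS-bla reporter stimulated with 17beta-estradiol; nearly all actives have a fitted effect of over 45% in size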; further: potency means the concentration at half of the fitted maximal effect).
Experiment [5] deals with Estrogen receptor (Homo sapiens) (UniProt P03372). The experiment can be described thus: qHTS assay to identify small molecule agonists of the estrogen receptor alpha (ER-alpha) signaling pathway (AID 743075; calls by dose curve;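 further: HEK293 GripTite cells with ER-alpha and UAS-driven beta-lactamase reporter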).
Experiment [6] can be described thus: qHTS assay to identify small molecule antagonists of the estrogen receptor alpha (ER-alpha) signaling pathway using the BG1 cell line - cell viability counter screen (AID 743081).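 Further: compound given together with 17beta-estradiol as the ER stimulus; nearly all actives have a fitted effect of over 45% in size.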 Further: potency means the concentration at half of the fitted maximal effect.
Another experiment has as its target Aromatase (Homo sapiens) (UniProt P11511). The experiment is described as follows: qHTS assay to identify aromatase inhibitors (AID 743083). Further: nearly all actives have a fitted effect of over 55% in size. Further: potency means the concentration at half of the fitted maximal effect.
Experiment [7] can be described thus: qHTS assay to identify aromatase inhibitors - cell viability counter screen (AID 743084).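 Further: cells stimulated with testosterone during compound exposure; nearly all actives have a fitted effect of over 55% in size.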 Further: potency means the concentration at half of the fitted maximal effect.
Experiment [8] addresses Aryl hydrocarbon receptor (Homo sapiens) (UniProt P35869). The experiment is described as follows: qHTS assay to identify small molecule that activate the aryl hydrocarbon receptor (AhR) signaling pathway (AID 743085).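 Further: HG2L7.5c1 human HepG2 liver cells with stably integrated DRE-driven firefly reporter; nearly all actives have a fitted effect of over 15% in size.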 Summed up: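 Luminescence read-out: ONE-Glo reagent, 30 min at room temperature, in HG2L7.5c1 HepG2 reporter cells treated 24 h at 37C. Viability was measured beforehand by CellTiter-Fluor fluorescence after 30 min at 37C.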

The nature of experiment [9]: qHTS assay to identify small molecule that activate the aryl hydrocarbon receptor (AhR) signaling pathway - cell viability counter screen (AID 743086). Further: nearly all actives have a fitted effect of over 45% in size. Further: potency means the concentration at half of the fitted maximal effect. Summed up: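 Cytotoxicity counter screen: CellTiter-Fluor signal (30 min, 37 C) in 4000 HepG2 cells/well carrying the DRE-luciferase reporter, following 24 h compound exposure at 37 C.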
Experiment [10] can be described thus: qHTS assay for small molecule agonists of the antioxidant response element (ARE) signaling pathway - cell viability counter screen (AID 743203; calls by dose curve; further: nearly all actives have a fitted effect of over 55% in size). The procedure, abridged: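 Following 16 hrs of compound treatment at 37C, HepG2 cells with an ARE-controlled beta-lactamase gene were lysed with CellTiter-Glo. Luminescence was read after 30 min at room temperature.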

The target in experiment [11] is Estrogen receptor (Homo sapiens) (UniProt P03372). The experiment is described as follows: qHTS assay to identify small molecule antagonists of the estrogen receptor alpha (ER-alpha) signaling pathway (AID 743069; active means well fitted curve in the direction sought with a large enough effect in the signal ratio in the repeat runs, not every such curve was filed as active; the % refers to the signal ratio). The procedure, abridged: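 ER-alpha-UAS-bla GripTite HEK293 line; 2% charcoal-stripped FBS overnight; plated, 4 hr 37C/5% CO2; cpd in DMSO + 17beta-estradiol, 18 hr 37C; LiveBLAzer B/G FRET substrate 2 hr RT; fluorescence intensity.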

Experiment [12] is described as follows: qHTS assay to identify small molecule antagonists of the estrogen receptor alpha (ER-alpha) signaling pathway using the BG1 cell line (AID 743080; calls by dose curve;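 further: BG1 cells stimulated with 17beta-estradiol alongside compound; nearly all actives have a fitted effect of over 25% in size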; further: potency means the concentration at half of the fitted maximal effect). The procedure, abridged:
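Luciferase inhibition measured with ONE-Glo after 30 min at RT in BG1Luc4E2 cells given test compounds and 17beta-estradiol for 21.5 h at 37 C; CellTiter-Fluor viability read in the same wells beforehand.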

Experiment [13] is described as follows: qHTS assay for small molecule agonists of the antioxidant response element (ARE) signaling pathway (AID 743202; active means well fitted activation curve with a large enough effect in the signal ratio in the repeat runs, not every such curve was filed as active; the % refers to the signal ratio). The procedure, abridged: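 Quantitative high-throughput format in HepG2 cells bearing an integrated ARE-beta-lactamase reporter. Compound exposure lasted 16 h at 37 C, and fluorescence was read 2 h after adding LiveBLAzer B/G substrate at room temperature.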

The nature of experiment [14]: qHTS assay for small molecule activators of the heat shock response signaling pathway (AID 743210; active means well fitted activation curve with a large enough effect in the signal ratio in the repeat runs, with a control signal flat, not every such curve was filed as active; the % refers to the signal ratio;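 further: HeLa cells with beta-lactamase reporter driven by heat shock elements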). Summed up: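 HeLa HSE-bla cells, overnight plating; cpd in DMSO 5 h, 37 C; LiveBLAzer B/G FRET substrate 2.5 h RT; fluorescence intensity read.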
Experiment [15] concerns the target Estrogen receptor (Homo sapiens) (UniProt P03372). The experiment can be described thus: qHTS assay to identify small molecule agonists of the estrogen receptor alpha (ER-alpha) signaling pathway using the BG1 cell line (AID 743079). Further: nearly all actives have a fitted effect of over 20% in size. Particulars: BG1Luc4E2 cells, ERE-luciferase agonist, 22 h; activation: at 70.3 µM (top of the series).
Experiment [16] in a line: qHTS assay to identify small molecule antagonists of the peroxisome proliferator-activated receptor gamma (PPARg) signaling pathway - cell viability counter screen (AID 743194). Further: nearly all actives have a fitted effect of over 55% in size. Further: potency means the concentration at half of the fitted maximal effect. Particulars: Potency: co-treated with 50 nM rosiglitazone unless noted. Summed up:
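Viability was measured as CellTiter-Glo luminescence in GeneBLAzer PPARg UAS-bla HEK293H cells. These cells had been exposed 17 h at 37 C to compounds together with rosiglitazone at 50 nM final, with the beta-lactamase readout taken in the same wells.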

The nature of experiment [17]: qHTS assay for small molecule activators of the heat shock response signaling pathway - cell viability counter screen (AID 743209). Further: nearly all actives have a fitted effect of over 50% in size. Further: potency means the concentration at half of the fitted maximal effect. Summed up:
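Readout: CellTiter-Glo luminescence, 30 min at room temperature. System: HSE-bla HeLa cells, 1500/well, plated overnight. Treatment: compounds in DMSO, 5 h at 37 C.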

Experiment [18] deals with Peroxisome proliferator-activated receptor gamma (Homo sapiens) (UniProt P37231). The experiment is described as follows: qHTS assay to identify small molecule agonists of the peroxisome proliferator-activated receptor gamma (PPARg) signaling pathway (AID 743094; active means well fitted activation curve with a large enough effect in the signal ratio in the repeat runs, not every such curve was filed as active; the % refers to the signal ratio). The procedure, abridged:
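Compounds dissolved in DMSO were added to PPARg UAS-bla HEK293H cells for 17 h at 37C, and reporter expression was quantified by fluorescence intensity after 1 h with LiveBLAzer B/G FRET substrate.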

Experiment [19] shares this target. The experiment can be described thus: qHTS assay to identify small molecule antagonists of the peroxisome proliferator-activated receptor gamma (PPARg) signaling pathway (AID 743191; calls by dose curve; further: nearly all actives have a fitted effect of over 30% in size). Summed up: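 Beta-lactamase reporter under UAS control in HEK293H PPARg-bla cells; compound treatment 17 h at 37C. Read-out: fluorescence intensity after 1 h room-temperature incubation with LiveBLAzer B/G FRET substrate.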

Sequence of Estrogen receptor (Homo sapiens) (P03372 whole entry, looked up): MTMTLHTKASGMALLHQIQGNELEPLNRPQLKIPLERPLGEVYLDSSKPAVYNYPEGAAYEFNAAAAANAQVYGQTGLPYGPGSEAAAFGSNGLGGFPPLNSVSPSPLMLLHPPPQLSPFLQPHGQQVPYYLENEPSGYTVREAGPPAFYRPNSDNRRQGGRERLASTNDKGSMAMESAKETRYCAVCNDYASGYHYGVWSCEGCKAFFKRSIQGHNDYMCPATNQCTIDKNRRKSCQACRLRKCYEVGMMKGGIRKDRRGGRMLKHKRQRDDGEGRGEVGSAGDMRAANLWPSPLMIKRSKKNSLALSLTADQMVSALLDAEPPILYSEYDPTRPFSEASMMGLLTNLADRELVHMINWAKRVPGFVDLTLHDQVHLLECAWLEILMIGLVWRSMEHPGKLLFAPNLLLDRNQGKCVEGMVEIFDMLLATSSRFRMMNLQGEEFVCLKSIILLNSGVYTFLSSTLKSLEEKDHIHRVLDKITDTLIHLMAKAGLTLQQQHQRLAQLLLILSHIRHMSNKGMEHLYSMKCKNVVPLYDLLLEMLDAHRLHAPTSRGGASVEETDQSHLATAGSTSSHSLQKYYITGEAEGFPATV
Sequence of Aryl hydrocarbon receptor (Homo sapiens) (P35869 whole entry, looked up): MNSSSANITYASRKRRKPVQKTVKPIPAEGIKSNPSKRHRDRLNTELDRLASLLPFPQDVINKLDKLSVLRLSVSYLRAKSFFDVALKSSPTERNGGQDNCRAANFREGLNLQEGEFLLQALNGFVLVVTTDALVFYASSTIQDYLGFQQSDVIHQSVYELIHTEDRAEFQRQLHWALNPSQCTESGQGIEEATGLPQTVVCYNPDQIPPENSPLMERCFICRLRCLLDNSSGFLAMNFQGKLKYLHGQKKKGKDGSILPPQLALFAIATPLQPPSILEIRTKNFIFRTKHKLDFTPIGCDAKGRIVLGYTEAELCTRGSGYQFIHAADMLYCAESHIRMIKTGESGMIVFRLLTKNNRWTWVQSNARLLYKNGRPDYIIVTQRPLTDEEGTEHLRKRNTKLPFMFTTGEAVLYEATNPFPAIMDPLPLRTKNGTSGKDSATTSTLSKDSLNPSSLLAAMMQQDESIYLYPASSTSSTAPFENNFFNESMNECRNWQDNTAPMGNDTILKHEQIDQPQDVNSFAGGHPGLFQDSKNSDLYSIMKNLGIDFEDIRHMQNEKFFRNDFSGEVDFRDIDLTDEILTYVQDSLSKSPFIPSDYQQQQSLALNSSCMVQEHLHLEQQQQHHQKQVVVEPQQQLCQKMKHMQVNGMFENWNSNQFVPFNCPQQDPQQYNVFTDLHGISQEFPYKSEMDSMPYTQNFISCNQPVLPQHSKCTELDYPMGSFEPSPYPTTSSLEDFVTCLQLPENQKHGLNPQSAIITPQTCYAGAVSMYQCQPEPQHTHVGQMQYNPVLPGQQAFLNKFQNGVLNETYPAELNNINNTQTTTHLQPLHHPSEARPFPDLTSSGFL
Sequence of Aromatase (Homo sapiens) (P11511 whole entry, looked up): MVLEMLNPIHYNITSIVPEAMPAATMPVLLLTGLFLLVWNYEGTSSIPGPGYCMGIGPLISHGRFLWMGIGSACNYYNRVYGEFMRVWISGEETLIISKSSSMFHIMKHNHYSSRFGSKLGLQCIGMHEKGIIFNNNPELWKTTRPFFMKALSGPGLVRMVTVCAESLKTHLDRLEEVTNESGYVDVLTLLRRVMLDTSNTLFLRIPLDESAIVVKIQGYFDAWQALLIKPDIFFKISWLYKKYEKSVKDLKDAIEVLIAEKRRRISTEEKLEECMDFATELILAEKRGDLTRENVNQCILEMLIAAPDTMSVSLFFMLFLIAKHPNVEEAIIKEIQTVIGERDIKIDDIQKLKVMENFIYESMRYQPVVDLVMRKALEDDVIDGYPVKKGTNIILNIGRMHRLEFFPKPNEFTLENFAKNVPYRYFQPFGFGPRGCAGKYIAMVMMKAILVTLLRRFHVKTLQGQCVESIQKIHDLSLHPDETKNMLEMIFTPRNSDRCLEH
Sequence of Peroxisome proliferator-activated receptor gamma (Homo sapiens) (P37231 whole entry, looked up): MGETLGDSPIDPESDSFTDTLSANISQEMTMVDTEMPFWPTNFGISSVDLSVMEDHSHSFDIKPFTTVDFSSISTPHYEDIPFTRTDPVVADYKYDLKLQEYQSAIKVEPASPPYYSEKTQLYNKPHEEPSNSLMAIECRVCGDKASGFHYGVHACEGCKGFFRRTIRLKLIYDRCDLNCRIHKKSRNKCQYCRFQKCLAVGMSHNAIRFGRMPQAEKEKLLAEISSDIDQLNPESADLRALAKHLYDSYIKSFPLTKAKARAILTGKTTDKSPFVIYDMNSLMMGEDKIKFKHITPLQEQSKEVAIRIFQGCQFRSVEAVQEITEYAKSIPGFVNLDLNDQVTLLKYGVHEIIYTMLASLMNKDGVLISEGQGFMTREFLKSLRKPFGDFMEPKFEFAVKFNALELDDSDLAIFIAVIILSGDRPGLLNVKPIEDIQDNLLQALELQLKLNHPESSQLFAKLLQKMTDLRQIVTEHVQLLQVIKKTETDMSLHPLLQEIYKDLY

For the molecule `Nc1ccccc1-c1ccccc1`, the Potency entry in experiment [1], in [2], in experiment [3], in experiment [4], in experiment [5] and in experiment [6] was “inactive” throughout. The Potency entry (with Aromatase (Homo sapiens); in [7]; in experiment [8]; in experiment [9]; in experiment [10]) was “inactive” throughout.
With `CCCCN(CCCC)C(=S)[S-].CCCCN(CCCC)C(=S)[S-].[Ni+2]`, the Potency entry in experiment [1], in experiment [2], in experiment [3], in [11], in experiment [4] and in experiment [5] was “inactive” in each case. For the same molecule, the Potency entry (in experiment [12]; in [6]; with Aromatase (Homo sapiens); in experiment [7]; in experiment [8]; in experiment [9]) was “inactive” throughout. Moreover, the Potency result in [13], in experiment [10] and in [14] was “inactive” each time.
Take `NC1CCC(CC2CCC(N)CC2)CC1` (centres undefined): the Potency entry in experiment [1], in experiment [2], in experiment [3], in experiment [4], in [5] and in [15] was “inactive” throughout. The Potency entry (in experiment [12]; in the experiment with Aromatase (Homo sapiens); in experiment [8]; in experiment [9]; in experiment [16]; in [13]) was “inactive” each time. Besides, the Potency entry in [17] and in experiment [14] was “inactive” throughout.
On to `Cc1ccc(C)c2ccccc12`, for which the Potency entry (in experiment [1]; in experiment [2]; in [3]; in experiment [4]; in [6]; in the experiment with Aromatase (Homo sapiens)) was “inactive” in each case. For the same molecule, the Potency result in [7], in experiment [8], in experiment [9], in experiment [18], in experiment [13] and in [10] was “inactive” each time. In addition, in experiment [14], the Potency result is “inactive”.
As for `C=CC(=O)[O][Sn]([CH2]CCC)([CH2]CCC)[CH2]CCC`, the Potency is 0.969 µM (active) in [1]; 0.611 µM (active) in experiment [2]; 0.193 µM (active) in experiment [3]; 1.1 µM (active) in [4]; 0.433 µM (active) in experiment [12]; 5.45 µM (active) in [6]. Also, the Potency with Aromatase (Homo sapiens) was 5.45 µM (active); in experiment [7] it was 3.44 µM (active); in experiment [9], 4.33 µM (active); in experiment [16], 0.389 µM (active); in [17], 3.09 µM (active). Also, the Potency entry in experiment [8] was “inactive”.
Regarding `CCCCON=O`, the Potency result (in [1]; in experiment [2]; in experiment [3]; in experiment [4]; in experiment [6]; with Aromatase (Homo sapiens)) was “inactive” in each case. The Potency entry in experiment [7], in [8], in [9], in [18], in experiment [19] and in experiment [16] was “inactive” throughout. The Potency entry in experiment [13] and in [14] was “inactive” throughout.
Take `CCNS(=O)(=O)C(F)(F)C(F)(F)C(F)(F)C(F)(F)C(F)(F)C(F)(F)C(F)(F)C(F)(F)F`: the Potency result (in [1]; in experiment [2]; in experiment [3]; in experiment [4]; in experiment [6]; with Aromatase (Homo sapiens)) was “inactive” each time. For the same molecule, the Potency result in experiment [7], in experiment [8], in experiment [9], in experiment [18], in experiment [16] and in experiment [17] was “inactive” in each case. Also, the Potency result in experiment [14] was “inactive”.
Consider `c1ccc2nc(N3CCNCC3)ccc2c1`, for which the Potency in experiment [1] and in experiment [2] was 29.8 µM (active) in each case. Moreover, the Potency result in experiment [3], in experiment [11], in experiment [5], in [7], in experiment [8] and in experiment [18] was “inactive” each time. Besides, the Potency entry in [19], in experiment [16], in [17] and in experiment [14] was “inactive” in each case.
Regarding `CNC(C)(C)Cc1ccccc1`, the Potency result in [1], in [2], in [3], in [4], in experiment [12] and in experiment [6] was “inactive” throughout. Besides, the Potency entry (with Aromatase (Homo sapiens); in experiment [7]; in experiment [8]; in experiment [9]; in experiment [18]; in experiment [16]) was “inactive” in each case. Moreover, the Potency result in experiment [13], in experiment [10] and in experiment [17] was “inactive” throughout.
